# Giardia FBPA inh-1 = Giardia lamblia aldolase inhibition; A8B2U2; purified Giardia FBPA; Potency, µM (top dose mostly 59.6 µM), for the others: top-dose activity, negative = inhibition, usual class: inhibitors; 0.71% of 290,000 active; AID 2451; note: potency is the fitted concentration of half-maximal effect; % is set by controls: 0 for no effect and ±100 for the full control effect; nearly all actives have a fitted effect of over 55% in size
#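 40 nM FBPA preincubated 10 min at RT with compound (up to 57.5 uM final), then substrate plus GAPDH/TPI/NAD/arsenate coupling and diaphorase/resazurin added. Fluorescence read after 20 min at RT, 525/598 nm.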
# Cycloheximide cs = affects cycloheximide protein synthesis inhibition readout, counter-screen | cell reporter, cycloheximide protein synthesis inhibition counterscreen | 12% of 300,000 active | AID 2314 | max response, %; in the data active = max response mostly above about 13%, no sharp cut-off; inactive = mostly below about 14%; note: read at 38.3 µM for the half of the compounds with a filed dose; 0% is about no effect
# NS1 function inh = influenza NS1 inhibition; Potency, µM (top dose mostly 46.1 µM), inactives show at the top dose activity, positive = more growth; 0.4% of 270,000 active; calls by dose curve; note: potency is the fitted concentration of half-maximal effect; actives are rising curves; nearly all actives have a fitted effect of over 50% in size
#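 Growth recovery, yeast-based: influenza A NS1 expressed in S. cerevisiae causes slow growth, and suppressors are detected by OD600. The parent strain without NS1 is used as positive control.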
# Shiga inhibitor = inhibitors of Shiga toxin in Vero cells; Vero cells, Shiga toxin protein synthesis inhibition reporter; inhibition, % at 38.7 µM; 9.2% of 290,000 active; AID 2315; in the data active = inhibition mostly above about 28%, no sharp cut-off; inactive = mostly below about 43%; note: 0% is about no effect
# LmPK inhibitor = inhibitors of Leishmania mexicana pyruvate kinase; 0.37% of 290,000 active; Potency, µM (highest dose often 57.5 µM), without a hit: top-dose activity change, negative = inhibition, hits mostly inhibitors; purified LmPK, Kinase-Glo ATP luminescence, 1 h; AID 1721; Q27686; note: potency is the fitted concentration of half-maximal effect; % is set by controls: 0 for no effect and ±100 for the full control effect
# Target sequence (Q27686 whole entry, looked up): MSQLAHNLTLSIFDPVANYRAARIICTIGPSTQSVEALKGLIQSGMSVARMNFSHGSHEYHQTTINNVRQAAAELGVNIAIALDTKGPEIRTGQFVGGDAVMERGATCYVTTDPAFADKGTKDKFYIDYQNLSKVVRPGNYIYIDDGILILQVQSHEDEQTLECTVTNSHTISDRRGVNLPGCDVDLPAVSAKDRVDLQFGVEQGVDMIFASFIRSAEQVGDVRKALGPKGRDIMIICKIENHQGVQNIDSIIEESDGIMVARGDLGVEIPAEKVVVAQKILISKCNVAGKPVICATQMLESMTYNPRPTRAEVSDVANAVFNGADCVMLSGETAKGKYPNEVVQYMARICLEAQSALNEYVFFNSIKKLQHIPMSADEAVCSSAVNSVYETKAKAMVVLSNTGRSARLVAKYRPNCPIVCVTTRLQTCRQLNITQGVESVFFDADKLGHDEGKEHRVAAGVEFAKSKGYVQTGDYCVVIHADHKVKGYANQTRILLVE
#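 Kinase-Glo luminescence read after 1 h RT reaction of 0.1 nM LmPK with 0.5 mM PEP and 0.1 mM ADP. Activity scaled between uninhibited and enzyme-free controls.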
# Giardia growth = Giardia lamblia growth inhibition | AID 2785 | shares compounds with Giardia FBPA inh-1 | Giardia lamblia trophozoite growth inhibition | 5% of 1,500 active | Potency, µM (highest dose often 57.5 µM), for inactives: at the highest dose activity change, negative = inhibition, actives largely listed as inhibitors;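 note: potency is the fitted concentration of half-maximal effect; trophozoites exposed to compound for 48 h at 37 °C; % is set by controls: 0 for no effect and ±100 for the full control effect; nearly all actives have a fitted effect of over 70% in size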
# Mammal cell tox = mammalian cytotoxicity of Giardia aldolase inhibitor hits; AID 2786; 4% of 1,500 active; Potency, µM (highest dose often 57.5 µM), inactives show top-dose viability change, negative = toxicity, hits mostly inhibitors; mammalian cell viability counter-screen, qHTS; shares compounds with Giardia FBPA inh-1;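 note: Chinese hamster ovary cells used as mammalian cytotoxicity surrogate; viability measured as cellular ATP by luminescence; potency is the fitted concentration of half-maximal effect; compound exposure lasted 48 h before reading; % is set by controls: 0 for no effect and ±100 for the full control effect; nearly all actives have a fitted effect of over 60% in size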
# Giardia FBPA inh-2 = confirmation of Giardia fructose-bisphosphate aldolase inhibitors; purified Giardia aldolase enzyme activity, qHTS; Potency, µM (titrated, usually from 57.5 µM), without a hit: at the highest dose activity change, negative = inhibition, hits mostly inhibitors; AID 2787; shares compounds with Giardia FBPA inh-1; 5% of 1,500 active; note: potency is the fitted concentration of half-maximal effect; % is set by controls: 0 for no effect and ±100 for the full control effect; nearly all actives have a fitted effect of over 45% in size
# Rabbit aldolase = selectivity test for Giardia aldolase inhibitors: rabbit aldolase; shares compounds with Giardia FBPA inh-1; Potency, µM (titrated, usually from 57.5 µM), inactives show at the highest dose activity, negative = inhibition, hits mostly inhibitors; Rabbit muscle FBPA enzyme inhibition, selectivity counter-screen; 4% of 1,500 active; note: potency is the fitted concentration of half-maximal effect; % is set by controls: 0 for no effect and ±100 for the full control effect; nearly all actives have a fitted effect of over 60% in size
# GAPDH coupling = counter-screen for Giardia aldolase inhibitors: GAPDH coupling enzyme | shares compounds with Giardia FBPA inh-1 | GAPDH coupling enzyme counterscreen, biochemical, qHTS | Potency, µM (top dose mostly 57.5 µM), for the others: top-dose activity change, negative = inhibition, most hits filed as inhibitors | 6% of 1,500 active | AID 2795; note: potency is the fitted concentration of half-maximal effect; % is set by controls: 0 for no effect and ±100 for the full control effect; nearly all actives have a fitted effect of over 55% in size
# Starred values were filed as active, the others as inactive; ? = inconclusive; · = not tested or not shown; [ ] = another dose, or the depositor's remark. An excerpt weighted towards active compounds, which were near 14% of everything screened. Unless noted, calls come from the whole dose curve; as a rule, active = well fitted curve in the direction sought with a large enough effect; inconclusive = small, poorly fitted or top-dose-only effect, or another doubt; inactive = no such curve, though single readings can be large; an effect the other way counts as inactive or inconclusive.
SMILES,Giardia FBPA inh-1,Cycloheximide cs,NS1 function inh,Shiga inhibitor,LmPK inhibitor,Giardia growth,Mammal cell tox,Giardia FBPA inh-2,Rabbit aldolase,GAPDH coupling
CC(=O)Oc1ccc(/C=N/NC2=NS(=O)(=O)c3ccccc32)cc1,7.9µM*,-5,3%,-2,-2%,-26%,1%,10%,1%,12%
CCC(c1ccccc1)c1nc(-c2cccnc2)no1 (centres undefined),2%,0,-8%,-8,0%,·,·,·,·,·
Cc1cnc(NC(=O)CN2CCCCC2)s1,4.5µM*,1,5%,-9,5%,?,-6%,7%,8%,17%
COc1ccc(NC(=O)N2CC[C@@]3(CCCN(S(C)(=O)=O)C3)C2)cc1,-9%,·,·,·,·,·,·,·,·,·
COc1ccccc1-n1c(CNC(=O)c2ccco2)n[nH]c1=S,11µM*,-4,4%,-1,-9%,52%,9%,2%,1%,13%
Cc1cccc(NC(=O)CN2C(=O)N/C(=C/c3ccc(C)s3)C2=O)c1,2%,1,-1%,40,3%,·,·,·,·,·
COc1ccc(C(=O)N(C)Cc2ccccn2)cc1OC1CCN(C(C)C)CC1,·,9,0%,-13,-3%,·,·,·,·,·
CC(C)N(Cc1ccccc1)C(C)C (tested in a mixture with another compound),1%,-4,·,2,·,·,·,·,·,·
c1ccc(-c2nc3ccccc3nc2-c2ccccn2)nc1,?,-1,6%,12,1%,·,·,·,·,·
CC1CN(S(=O)(=O)c2ccc(C(=O)Nc3nnc(-c4ccco4)o3)cc2)CC(C)O1 (centres undefined),18µM*,-2,-7%,-8,2%,-8%,20%,21%,13%,7%
Cc1ccc(C2CC(=O)C(C=NCCN3CCN(C(=S)Nc4ccc(F)cc4)CC3)=C(O)C2)cc1 (centres undefined),0%,9,·,4,6%,·,·,·,·,·
COc1ccccc1CNC(=O)CCC(=O)N1CC(C)Sc2ccccc21 (centres undefined),16%,-1,-23%,-3,2%,·,·,·,·,·
CCc1cc2c3c(c(=O)oc2cc1OCC(=O)OC)CCCC3,-5%,-2,-67%,-8,-3%,·,·,·,·,·
CC(=O)Nc1ccc2sc(NC(=O)CN3CCOCC3)nc2c1,4.5µM*,-1,17%,3,5%,?,-17%,7%,10%,0%
O=S1(=O)N=C(N/N=C/c2ccccn2)c2ccccc21,?,-1,1%,-14,-6%,·,·,·,·,·
Cn1cccc1/C=C(\C#N)C(N)=S,-2%,-1,4%,2,-4%,·,·,·,·,·
Cc1nc(NC(=O)CN2CCN(c3ccccc3F)CC2)sc1C(=O)N(C)C,3.2µM*,-1,20%,7,5%,0%[10.4 µM],-1%,4%,5%,-13%
COc1ccc(-c2nnc3n2N=C(c2ccc(OC)c(OC)c2)CS3)c(OC)c1,6%,0,·,15,·,·,·,·,·,·
CCCN1CCN(CC(=O)Nc2nnc(C)s2)CC1,7.9µM*,7,10%,-7,0%,26%,1%,-2%,13%,4%
C/C(CCC(C)C)=N\NC(=S)NCc1ccccc1,16µM*,10,·,-4,-7%,23%,16%,8%,9%,7%
O=C(NC1CCCCCC1)c1ccc[nH]c1=S,16µM*,14,·,41,0%,?,4%,9%,2%,18%
CC1CCN(S(=O)(=O)c2nnc(NC(=O)c3ccccc3Br)s2)CC1,?,-4,-2%,7,7%,·,·,·,·,·
CC(=O)CSc1nc2c(c(=O)[nH]c(=O)n2C)n1CCCc1ccccc1,-16%,-2,2%,·,-1%,·,·,·,·,·
O=C(N/N=C/c1cccnc1)c1cc(O)c(O)c(O)c1,10µM*,-1,7%,2,-7%,?,6%,-25%,-20%,-8%
C[C@]1(O)CC[C@H]2[C@@H]3[C@@H](O)CC4=CC(=O)CC[C@@]4(C)[C@H]3CC[C@]21C,·,·,-1%,·,·,·,·,·,·,·
SMILES,Giardia FBPA inh-1,Cycloheximide cs,NS1 function inh,Shiga inhibitor,LmPK inhibitor,Giardia growth,Mammal cell tox,Giardia FBPA inh-2,Rabbit aldolase,GAPDH coupling
CC1CCCN(S(=O)(=O)c2ccc(C(=O)Nc3nnc(-c4ccccn4)o3)cc2)C1 (centres undefined),18µM*,-5,5%,2,7%,-17%,16%,24%,19%,8%
COc1cc(/C=N/NC2=NS(=O)(=O)c3ccccc32)cc(OC)c1OC,7.9µM*,-2,3%,-7,1%,-14%,6%,13%,8%,6%
CC(NC(=O)COc1ccc(S(=O)(=O)N2CCCC2)cc1)c1ccccc1 (centres undefined),6%,-5,2%,-5,-1%,·,·,·,·,·
CCCCN1CCC[C@@H]1CNC(=O)c1cc(C#N)c2ccccc2c1OC,3%,·,·,·,·,·,·,·,·,·
COCCC(=O)N1CCC(n2nccc2NC(=O)c2ccccc2C)CC1,0%,1,2%,-4,0%,·,·,·,·,·
Cc1ccccc1C(=O)Nc1nnc(-c2cccnc2)o1,16µM*,-2,·,-5,10%[11.5 µM],?,6%,7%,0%,7%
Cc1cc(C)cc(NC(=O)C(NCC2CCCO2)c2ccccc2)c1 (centres undefined),16µM*,-1,7%,-9,-3%,-16%[10.4 µM],8%,-1%,6%,8%
Cc1ccc(C)c(NC(=O)Nn2cnnc2)c1,1%,-2,-5%,-8,7%,·,·,·,·,·
COc1ccc(/C=N/NC2=NS(=O)(=O)c3ccccc32)cc1OC(C)=O,3.5µM*,9,-1%,-12,2%,12%[38.3 µM],-4%,?,7%,3%
CC(C)NC(=O)N1CC2(CCN(S(=O)(=O)c3ccccc3)CC2)C1,8%,·,·,·,·,·,·,·,·,·
